# Data published in PubChem BioAssay (NCATS).
# Results filed as inconclusive are left out. A number with no mark means an inactive call. The source made the active and inactive calls. Calls come from the whole dose curve; as a rule, active = well fitted cell-killing curve with a large enough effect; inconclusive = small, poorly fitted or top-dose-only effect, or effect the other way; inactive = no such curve, though single readings can be large or run the other way.
# Assay: Cell Viability qHTS for small molecule stabilizers of the endoplasmic reticulum resident proteome (AID 1508629);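 note: compound exposure about 46 h in total before the viability read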
# Details: cell viability counter-screen, 100 nM thapsigargin for final 4 h
# Excerpt: Assay Provider: Brandon K. Harvey Ph.D.
# National Institute on Drug Abuse, National Institutes of Health, Baltimore, MD
# Endoplasmic reticulum (ER) dysregulation is associated with human pathologies including neurodegenerative, cardiovascular, muscular, and diabetic conditions. Maintenance of ER calcium is critical for functions of the ER and its depletion can lead to loss of ER resident proteins, in a process termed exodosis. Therapeutic compounds capable of attenuating the redistribution of ER proteins under pathological conditions may slow or stop disease progression. To identify such compounds, we performed a quantitative high-throughput screen (qHTS) using the SERCaMP assay, which monitors secretion of ER resident proteins triggered by calcium depletion.
# SERCaMP was initially developed as a reporter of ER calcium homeostasis using a Gaussia luciferase with a modified signal peptide and carboxy-terminus (GLuc-SERCaMP), modifications that confer secretion of the reporter in response to ER calcium depletion (Henderson et al., 2014). The assay was used to screen 9,501 compounds, including a collection of drugs approved by the FDA (US), EMA (EU), NHI (Japan), and HC (Canada) regulatory agencies (Huang et al., 2011). Since the SERCaMP reporter reflects the exodosis phenomenon (Trychta et al., 2018a), compounds identified in the screen have the potential to prevent exodosis by different mechanisms such as stabilizing ER calcium or augmenting ERS retrieval.
# 1. Henderson, M.J., Wires, E.S., Trychta, K.A., Richie, C.T., and Harvey, B.K. (2014). SERCaMP: a carboxy-terminal protein modification that enables monitoring of ER calcium homeostasis. Mol Biol Cell 25, 2828-2839.
# 2. Huang, R., Southall, N., Wang, Y., Yasgar, A., Shinn, P., Jadhav, A., Nguyen, D.T., and Austin, C.P. (2011). The NCGC pharmaceutical collection: a comprehensive resource of clinically approved drugs enabling repurposing and chemical genomics. Sci Transl Med 3, 80ps16.
# 3. Trychta, K.A., Back, S., Henderson, M.J., and Harvey, B.K. (2018a). KDEL Receptors Are Differentially Regulated to Maintain the ER Proteome under Calcium Deficiency. Cell Rep 25, 1829-1840 e1826.
# SEQUENCE No. (1, 2, 3, etc.); […] (e.g., Cells, Incubation, Reagent, etc.); VALUE and DESCRIPTION.
# 1; Reagent; 5 uL; 1000 SH-SY5Y cells per wells
# 3; Compound; 23 nL; Control inhibitor / compound library
# 5; Reagent; 100 nM; Thapsigargin
# 7; Reagent; 5 uL; CellTiter-Glo (Promega)
# 8; Time; 10 min; room temperature
# 9; Detection; Luminescence; ViewLux imaging system
# NOTES (numbers refer to sequence above)
# 1; SH-SY5Y human neuroblastoma cells stably expressing GLuc-SERCaMP (SH-SY5Y-GLuc-ASARTDL) cells were seeded in 1,536 well white tissue culture treated plates (Corning, Cat# 7464) in DMEM-high glucose-sodium pyruvate (ThermoFisher Scientific, Cat #10569) supplemented with 10% bovine growth serum (Hyclone), 10 U/ml penicillin (Gibco), 10 ug/ml streptomycin (Gibco), and 20 mM HEPES.
# 2; Assay plates were incubated for 5 hr at 37C in a humidified incubator containing 5% CO2.
# 3; qHTS libraries (23 nl, final concentrations of 1.53 uM, 7.67 uM, 38.3 uM) or controls (neutral control: DMSO, positive control: dantrolene) were added using a Kalypsis pin-tool Robotic System equipped with 1536 pinheads.
# 4; Cells were then incubated for 42 hours at 37C, 5% CO2.
# 5; Thapsigargin was added at 100 nM to deplete ER calcium stores.
# 6; Cells were incubated for 4 hr (37C, 5% CO2).
# 7; Cell viability was measured using the CellTiter-Glo Luminescent Cell Viability Assay (Promega). Briefly, an equal volume of reagent was added to each well. Plates were rotated for 2 min.
# 8; Assay plates were incubated for 10 min at room temperature.
# 9; Luminescence was measured using a ViewLux CCD imaging system (Perkin Elmer) equipped with clear filters.
# % is set by controls: 0 for no effect and ±100 for the full control effect; potency is the fitted concentration of half-maximal effect.
Compound,max response [%],Potency
CCCN(CC1CC1)c1nc(C)nc(Nc2c(Cl)cc(Cl)cc2Cl)c1Cl,17.8,–
N=C1N=C(N)c2cc3ccccc3cc21,–,39.8 µM (active)
CN(C)c1ccc(N=NS(=O)(=O)O)cc1,4.58,–
Fc1ccc(C(OCCCc2cnc[nH]2)c2ccc(F)cc2)cc1,-7.37,–
CC1CN(S(=O)(=O)c2cccc3cnccc23)CCN1 (configuration not stated),32.3,–
O=C(O)Cc1ccc2c(c1)C(=O)c1ccccc1CO2,16.2,–
O=C(c1ccc(Cl)cc1)N1CCN(c2ccc([N+](=O)[O-])c3ncccc23)CC1,3.83,–
CCCCCCCC/C=C\CCCCCCCC(=O)NCCO,21.6,–
C[N+]1(C)C2CC(OC(=O)[C@H](CO)c3ccccc3)CC1C1OC12 (some centres not stated),12,–
Oc1ccccc1O,-15.9,–
O=C1CN(/N=C/c2ccc(-c3ccc([N+](=O)[O-])cc3)o2)C(=O)N1,25.5,–
O=C(Nc1ccccc1)c1cc([N+](=O)[O-])ccc1Cl,-26.2,–
